Experimental data from PubChem BioAssay (NCI).
This is part of a sample that, as a whole, favours compounds with a hit. Of some 79,000 tested, about 15% had one in any assay. Activity calls are given as the source filed them. Rule as the data show it: active = growth inhibition above about 70%; inactive = the rest.

Tests used:
[1] = NCI Yeast Anticancer Drug Screen. Data for the rad52 strain (AID 147);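 also: 0% = growth of vehicle-treated control cultures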; conditions: S. cerevisiae rad52 mutant growth inhibition, hits give high values
Outline: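 Growth of repair-deficient yeast cells was compared between compound-treated and vehicle-treated cultures to give percent inhibition.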

[2] = NCI Yeast Anticancer Drug Screen. Data for the wt1 strain (AID 149);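 also: 0% = growth of vehicle-treated wt1 cultures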; conditions: S. cerevisiae wt1 strain (SPY 50644) growth inhibition, hits give high values
Outline: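 Yeast wt1 strain exposed to compounds; growth inhibition measured relative to vehicle-treated controls.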

[3] = NCI Yeast Anticancer Drug Screen. Data for the rad50EPP+ strain (AID 151);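 also: 0% = growth of vehicle-treated control cultures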; conditions: S. cerevisiae rad50 mutant strain, hits give high values
Outline: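 Measured: growth inhibition of rad50EPP+ yeast. Reference: vehicle-treated controls. Screen uses strains with defined genetic alterations in DNA damage repair or cell cycle control.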

[4] = NCI Yeast Anticancer Drug Screen. Data for the mgt1 strain (AID 153); conditions: S. cerevisiae mgt1 mutant growth inhibition, hits give high values
Outline: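 Compounds were applied to mgt1 mutant yeast, and growth was then compared against vehicle-treated control cultures to give percent inhibition.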

[5] = NCI Yeast Anticancer Drug Screen. Data for the rad50 strain (AID 155);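 also: 0% = growth of vehicle-only cultures of the same strain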; conditions: S. cerevisiae rad50 strain growth inhibition, hits give high values
Outline: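 Yeast carrying a defined DNA repair defect were exposed to test compounds, and growth was compared with vehicle-treated controls to give percent inhibition.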

[6] = NCI Yeast Anticancer Drug Screen. Data for the mec2-1 strain (AID 157); conditions: S. cerevisiae mec2-1 strain, hits give high values
Outline: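 Compounds were applied to mec2-1 yeast cells. Their growth was then compared with that of vehicle-treated cultures to give growth inhibition.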

[7] = NCI Yeast Anticancer Drug Screen. Data for the rad14 strain (AID 159);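 also: 0% = growth of vehicle-treated control cultures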; conditions: S. cerevisiae rad14 strain growth inhibition, hits give high values
Outline: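 Yeast cells carrying a defined DNA-repair defect were exposed to compounds, and growth inhibition was calculated relative to vehicle-treated control cultures.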

[8] = NCI Yeast Anticancer Drug Screen. Data for the CLN2oe strain (AID 163);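 also: 0% = growth of vehicle-only control cultures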; conditions: S. cerevisiae CLN2oe strain, hits give high values
Outline: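 Cells of an engineered yeast line with disturbed cell-cycle regulation are treated with compound. Inhibition of growth is then calculated relative to the vehicle-treated reference.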

[9] = NCI Yeast Anticancer Drug Screen. Data for the bub3 strain (AID 167); conditions: S. cerevisiae bub3 mutant strain, hits give high values
Outline: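 Compounds were applied to a genetically altered yeast strain carrying a cell-cycle control defect. Growth inhibition was scored against vehicle-treated controls.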

[10] = NCI Yeast Anticancer Drug Screen. Data for the wt2 strain (AID 169);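 also: 0% = growth of vehicle-treated yeast cultures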; conditions: S. cerevisiae wt2 strain growth inhibition, hits give high values
Outline: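 Growth of compound-treated yeast is measured and expressed as inhibition relative to vehicle-only controls.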

[11] = NCI Yeast Anticancer Drug Screen. Data for the mlh1 strain (AID 171);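 also: 0% = growth of vehicle-treated control cultures of the same strain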; conditions: S. cerevisiae mlh1 strain growth inhibition, hits give high values
Outline: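 Test agents were incubated with yeast bearing a defined DNA damage repair or cell cycle control alteration; values are growth inhibition normalised to vehicle-treated cultures.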

[12] = NCI Yeast Anticancer Drug Screen. Data for the mlh1 rad18 strain (AID 175); conditions: S. cerevisiae mlh1 rad18 strain growth inhibition, hits give high values
Outline: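 A repair-deficient yeast strain is exposed to test compound, and growth is scored relative to vehicle-treated controls.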

[13] = NCI Yeast Anticancer Drug Screen. Data for the rad18 strain (AID 177); conditions: S. cerevisiae rad18 mutant growth inhibition, hits give high values
Outline: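 DNA-repair-defective yeast; compound treatment; growth inhibition scored against vehicle.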

[14] = at 5.0 µM (retest, dose inferred, filed as 0.5)
[15] = at 50.0 µM (retest, dose inferred, filed as 5.0)

Measured: growth inhibition

CC(=O)SC(C[N+](=O)[O-])c1ccccc1 (configuration not stated)
inactive: [1]; at 1.2 µM 55% | [2]; at 1.2 µM 0% | [2]; at 3.7 µM 0% | [2]; at 11.0 µM 17% | [4]; at 1.2 µM 1% | [4]; at 3.7 µM 4% | [4]; at 11.0 µM 18% | [6]; at 1.2 µM 5% | [6]; at 3.7 µM 17% | [6]; [14] -15% | [6]; at 11.0 µM 52% | [7]; at 1.2 µM 14% | [7]; at 3.7 µM 28% | [7]; at 11.0 µM 42% | [8]; at 1.2 µM 7% | [8]; at 3.7 µM 19% | [8]; at 11.0 µM 38% | [9]; at 1.2 µM 23% | [9]; at 3.7 µM 30% | [9]; [14] 8% | [9]; at 11.0 µM 68% | [10]; at 1.2 µM -3% | [10]; at 3.7 µM -4% | [10]; at 11.0 µM 14% | [11]; at 1.2 µM 5% | [11]; at 3.7 µM 11% | [11]; at 11.0 µM 33% | [12]; [14] -37% | [13]; at 1.2 µM 19% | [13]; at 3.7 µM 33% | [13]; at 11.0 µM 55%
active: [1]; at 3.7 µM 76% | [1]; at 11.0 µM 88% | [1]; at 33.0 µM 99% | [1]; at 100.0 µM 99% | [2]; at 33.0 µM 95% | [2]; at 100.0 µM 100% | [3]; at 1.2 µM 89% | [3]; at 3.7 µM 92% | [3]; at 11.0 µM 95% | [3]; at 33.0 µM 99% | [3]; at 100.0 µM 99% | [4]; at 33.0 µM 81% | [4]; at 100.0 µM 100% | [5]; at 1.2 µM 81% | [5]; at 3.7 µM 92% | [5]; [14] 87% | [5]; at 11.0 µM 96% | [5]; at 33.0 µM 99% | [5]; [15] 98% | [5]; at 50.0 µM 99.2% | [5]; at 100.0 µM 99% | [6]; at 33.0 µM 94% | [6]; [15] 99% | [6]; at 50.0 µM 99.6% | [6]; at 100.0 µM 100% | [7]; at 33.0 µM 98% | [7]; at 100.0 µM 99% | [8]; at 33.0 µM 78% | [8]; at 100.0 µM 99% | [9]; at 33.0 µM 97% | [9]; [15] 98% | [9]; at 50.0 µM 95.2% | [9]; at 100.0 µM 99% | [10]; at 33.0 µM 99% | [10]; at 100.0 µM 99% | [11]; at 33.0 µM 96% | [11]; at 100.0 µM 99% | [12]; [15] 98% | [12]; at 50.0 µM 99.5% | [13]; at 33.0 µM 93% | [13]; at 100.0 µM 99%
